{"source": "paper PMC7862700", "about": "“An all-to-all approach to the identification of sequence-specific readers for epigenetic DNA modifications on cytosine”", "experiment_in_all_cases": "DAPPL (digital affinity profiling via proximity ligation, sequencing); 10 mM Tris-HCl pH 7.5, 50 mM NaCl, 1 mM DTT, 4% glycerol, room temperature, 30 min; GST-TFs on glutathione beads, 16-mer random dsDNA library, 0.1% formaldehyde crosslink after washing; high values mean tight binding", "conditions_in_all_cases": "protein: recombinant; tags: N-terminal GST; dsDNA, one strand shown", "key": {"ELF4": {"biological_target": "ELF4 (Homo sapiens, UniProt Q99607 1-663)", "sequence (Q99607 whole entry, the tested form may be a part)": "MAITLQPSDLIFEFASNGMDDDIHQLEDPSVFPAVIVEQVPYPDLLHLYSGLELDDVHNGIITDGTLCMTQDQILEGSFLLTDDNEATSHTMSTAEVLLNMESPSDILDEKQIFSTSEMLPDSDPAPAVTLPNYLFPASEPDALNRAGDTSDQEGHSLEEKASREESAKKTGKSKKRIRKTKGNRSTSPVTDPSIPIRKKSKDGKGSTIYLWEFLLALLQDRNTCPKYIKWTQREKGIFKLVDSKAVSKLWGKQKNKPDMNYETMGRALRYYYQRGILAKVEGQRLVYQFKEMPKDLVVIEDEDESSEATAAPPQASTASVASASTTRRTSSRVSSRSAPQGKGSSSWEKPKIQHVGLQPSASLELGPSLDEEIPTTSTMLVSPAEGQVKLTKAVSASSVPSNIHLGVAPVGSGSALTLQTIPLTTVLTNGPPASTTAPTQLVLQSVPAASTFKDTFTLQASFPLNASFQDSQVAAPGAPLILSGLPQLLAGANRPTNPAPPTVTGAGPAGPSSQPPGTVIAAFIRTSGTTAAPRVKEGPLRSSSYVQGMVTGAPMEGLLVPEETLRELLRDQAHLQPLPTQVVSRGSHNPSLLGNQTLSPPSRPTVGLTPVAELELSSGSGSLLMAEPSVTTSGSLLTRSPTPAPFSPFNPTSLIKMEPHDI", "outline": "(§1)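 Pools were built from human transcription factors expressed in yeast as GST fusions, captured on glutathione beads and DNA-barcoded, along with a tag-only sample. Incubation with 200 nmole of a 16-mer random double-stranded DNA library lasted 30 min at room temperature in Tris/NaCl/DTT/glycerol buffer, and was followed by washing, 0.1% formaldehyde crosslinking, proximity ligation, PCR amplification and Illumina NextSeq500 sequencing. Binding signal is the quotient of each hexamer's read frequency for a factor and its frequency for the tag-only sample.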"}, "ETV2": {"biological_target": "T1, ETV2 (Homo sapiens, UniProt O00321 1-342)", "T1 sequence": "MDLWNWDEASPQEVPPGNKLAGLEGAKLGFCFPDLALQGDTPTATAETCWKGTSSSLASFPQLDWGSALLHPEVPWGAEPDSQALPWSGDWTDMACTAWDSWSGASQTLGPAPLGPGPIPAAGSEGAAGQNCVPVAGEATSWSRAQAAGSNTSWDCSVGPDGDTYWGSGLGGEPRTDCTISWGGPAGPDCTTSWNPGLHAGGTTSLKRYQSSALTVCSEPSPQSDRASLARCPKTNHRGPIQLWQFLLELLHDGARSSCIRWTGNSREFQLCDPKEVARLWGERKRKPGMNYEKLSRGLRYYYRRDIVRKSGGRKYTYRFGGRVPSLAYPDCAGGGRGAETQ", "outline": "as §1"}, "ELF3": {"biological_target": "T2, ELF3 (Homo sapiens, UniProt P78545 1-371)", "T2 sequence": "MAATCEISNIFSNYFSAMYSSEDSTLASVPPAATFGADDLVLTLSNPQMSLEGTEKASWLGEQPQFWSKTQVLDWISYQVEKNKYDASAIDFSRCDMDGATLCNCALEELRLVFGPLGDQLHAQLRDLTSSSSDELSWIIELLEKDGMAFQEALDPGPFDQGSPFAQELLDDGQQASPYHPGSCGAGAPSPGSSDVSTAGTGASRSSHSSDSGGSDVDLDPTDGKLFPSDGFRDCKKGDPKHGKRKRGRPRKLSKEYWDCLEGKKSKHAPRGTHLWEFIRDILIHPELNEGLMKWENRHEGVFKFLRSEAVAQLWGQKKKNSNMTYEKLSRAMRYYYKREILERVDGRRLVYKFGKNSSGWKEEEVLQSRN", "outline": "as §1"}, "ETV1": {"biological_target": "ETV1 (Homo sapiens, UniProt P50549 1-477)", "sequence (P50549 whole entry)": "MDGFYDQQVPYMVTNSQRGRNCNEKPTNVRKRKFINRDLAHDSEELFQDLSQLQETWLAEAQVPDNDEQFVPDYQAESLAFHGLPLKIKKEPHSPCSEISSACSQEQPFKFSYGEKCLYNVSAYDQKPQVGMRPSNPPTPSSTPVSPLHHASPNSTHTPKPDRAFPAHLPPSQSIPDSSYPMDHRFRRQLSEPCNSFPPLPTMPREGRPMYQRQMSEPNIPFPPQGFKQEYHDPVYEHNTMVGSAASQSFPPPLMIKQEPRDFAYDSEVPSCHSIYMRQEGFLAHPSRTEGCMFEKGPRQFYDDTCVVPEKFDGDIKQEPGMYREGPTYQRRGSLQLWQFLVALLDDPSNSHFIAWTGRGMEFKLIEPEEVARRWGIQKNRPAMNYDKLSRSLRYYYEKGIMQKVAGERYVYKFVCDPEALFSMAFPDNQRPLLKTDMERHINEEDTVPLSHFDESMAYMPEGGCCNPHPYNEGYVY", "outline": "as §1"}, "ERF": {"biological_target": "T3, ERF (Homo sapiens, UniProt P50548 1-548)", "T3 sequence": "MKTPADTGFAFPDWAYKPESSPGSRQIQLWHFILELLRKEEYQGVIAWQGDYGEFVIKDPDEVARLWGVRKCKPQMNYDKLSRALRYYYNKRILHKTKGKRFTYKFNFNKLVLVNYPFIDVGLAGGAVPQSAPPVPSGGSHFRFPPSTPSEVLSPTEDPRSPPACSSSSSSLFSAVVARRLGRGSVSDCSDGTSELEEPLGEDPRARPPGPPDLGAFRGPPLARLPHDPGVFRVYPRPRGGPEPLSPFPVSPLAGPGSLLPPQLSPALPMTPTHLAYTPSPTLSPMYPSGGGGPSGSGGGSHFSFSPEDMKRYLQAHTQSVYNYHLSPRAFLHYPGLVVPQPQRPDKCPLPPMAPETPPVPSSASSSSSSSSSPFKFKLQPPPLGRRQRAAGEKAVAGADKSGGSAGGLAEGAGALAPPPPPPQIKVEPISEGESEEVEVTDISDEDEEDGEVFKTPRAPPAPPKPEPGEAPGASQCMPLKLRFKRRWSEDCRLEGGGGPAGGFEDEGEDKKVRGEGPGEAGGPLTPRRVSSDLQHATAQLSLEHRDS", "outline": "as §1"}, "ETV3L": {"biological_target": "T4, ETV3L (Homo sapiens, UniProt Q6ZN32 1-361)", "T4 sequence": "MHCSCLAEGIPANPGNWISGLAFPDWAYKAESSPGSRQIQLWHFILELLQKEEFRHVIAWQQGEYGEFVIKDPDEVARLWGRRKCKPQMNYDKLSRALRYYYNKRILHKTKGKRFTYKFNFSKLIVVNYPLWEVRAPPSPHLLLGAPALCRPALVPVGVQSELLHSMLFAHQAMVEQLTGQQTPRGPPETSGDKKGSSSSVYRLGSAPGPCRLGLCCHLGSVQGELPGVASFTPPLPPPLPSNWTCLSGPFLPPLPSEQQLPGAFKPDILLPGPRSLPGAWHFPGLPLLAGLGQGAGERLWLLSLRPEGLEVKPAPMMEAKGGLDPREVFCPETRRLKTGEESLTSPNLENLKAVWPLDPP", "outline": "as §1"}, "ETS2": {"biological_target": "T5, ETS2 (Homo sapiens, UniProt P15036 1-469)", "T5 sequence": "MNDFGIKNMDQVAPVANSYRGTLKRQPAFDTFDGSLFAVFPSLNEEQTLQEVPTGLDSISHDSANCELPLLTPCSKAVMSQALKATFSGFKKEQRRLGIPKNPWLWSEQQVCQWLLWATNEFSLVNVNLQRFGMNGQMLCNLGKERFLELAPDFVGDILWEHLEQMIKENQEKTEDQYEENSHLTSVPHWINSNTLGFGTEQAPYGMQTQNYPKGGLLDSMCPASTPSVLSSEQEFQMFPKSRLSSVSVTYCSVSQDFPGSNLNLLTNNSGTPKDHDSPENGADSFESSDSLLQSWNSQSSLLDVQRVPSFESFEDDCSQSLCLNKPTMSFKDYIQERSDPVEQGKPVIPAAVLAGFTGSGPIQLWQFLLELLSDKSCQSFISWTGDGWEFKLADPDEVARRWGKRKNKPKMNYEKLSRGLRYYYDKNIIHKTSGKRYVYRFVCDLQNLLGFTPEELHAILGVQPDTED", "outline": "as §1"}, "ETV7": {"biological_target": "T6, ETV7 (Homo sapiens, UniProt Q9Y603 1-341)", "T6 sequence": "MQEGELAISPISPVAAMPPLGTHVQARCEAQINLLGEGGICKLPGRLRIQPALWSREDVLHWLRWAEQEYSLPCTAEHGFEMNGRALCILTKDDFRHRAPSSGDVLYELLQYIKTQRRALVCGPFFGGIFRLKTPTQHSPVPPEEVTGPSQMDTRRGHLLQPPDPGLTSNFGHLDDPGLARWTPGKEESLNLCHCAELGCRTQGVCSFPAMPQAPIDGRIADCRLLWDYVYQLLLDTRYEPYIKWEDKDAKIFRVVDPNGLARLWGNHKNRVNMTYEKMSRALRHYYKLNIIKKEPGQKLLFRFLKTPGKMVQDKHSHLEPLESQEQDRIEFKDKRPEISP", "outline": "as §1"}, "ETV3": {"biological_target": "T7, ETV3 (Homo sapiens, UniProt P41162-2 1-143)", "T7 sequence": "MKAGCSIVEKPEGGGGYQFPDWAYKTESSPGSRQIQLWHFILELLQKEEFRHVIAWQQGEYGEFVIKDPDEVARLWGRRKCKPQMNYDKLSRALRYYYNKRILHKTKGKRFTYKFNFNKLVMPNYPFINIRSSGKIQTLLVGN", "outline": "as §1"}, "ETV6": {"biological_target": "ETV6 (Homo sapiens, UniProt P41212 1-452)", "sequence (P41212 whole entry)": "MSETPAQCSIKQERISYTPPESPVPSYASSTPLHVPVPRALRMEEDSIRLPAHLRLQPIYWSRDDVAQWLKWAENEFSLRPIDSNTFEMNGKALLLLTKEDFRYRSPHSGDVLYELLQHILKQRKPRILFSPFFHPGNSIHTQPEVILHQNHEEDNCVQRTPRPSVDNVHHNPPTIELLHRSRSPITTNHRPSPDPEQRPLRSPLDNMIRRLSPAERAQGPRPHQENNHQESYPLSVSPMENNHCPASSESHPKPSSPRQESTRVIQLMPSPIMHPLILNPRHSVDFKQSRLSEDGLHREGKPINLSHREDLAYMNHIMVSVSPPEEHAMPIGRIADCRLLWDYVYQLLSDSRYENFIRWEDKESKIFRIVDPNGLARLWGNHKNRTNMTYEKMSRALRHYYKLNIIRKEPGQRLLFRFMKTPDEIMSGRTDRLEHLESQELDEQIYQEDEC", "outline": "as §1"}}, "data": [{"sequence": "ATTGGC", "values": [{"measurement": "binding signal", "setting": "ELF4", "result": "1.14 fold enrichment (6-mer frequency, TF over GST control)"}, {"measurement": "binding signal", "setting": "ETV2", "result": "1.1 fold enrichment (6-mer frequency, TF over GST control)"}, {"measurement": "binding signal", "setting": "ELF3", "result": "1.24 fold enrichment (6-mer frequency, TF over GST control)"}, {"measurement": "binding signal", "setting": "ETV1", "result": "1.11 fold enrichment (6-mer frequency, TF over GST control)"}, {"measurement": "binding signal", "setting": "ERF", "result": "1.15 fold enrichment (6-mer frequency, TF over GST control)"}, {"measurement": "binding signal", "setting": "ETV3L", "result": "1.18 fold enrichment (6-mer frequency, TF over GST control)"}, {"measurement": "binding signal", "setting": "ETS2", "result": "1.18 fold enrichment (6-mer frequency, TF over GST control)"}, {"measurement": "binding signal", "setting": "ETV7", "result": "1.04 fold enrichment (6-mer frequency, TF over GST control)"}, {"measurement": "binding signal", "setting": "ETV3", "result": "1.09 fold enrichment (6-mer frequency, TF over GST control)"}, {"measurement": "binding signal", "setting": "ETV6", "result": "1.13 fold enrichment (6-mer frequency, TF over GST control)"}]}]}
